# Measured values: the supplement of paper PMC8728848
# Shown is part of a subset that was picked to be rich in the strongest signals.
# B1: Gal 8 (Mus musculus), Q9JL15 (protein)
# chain: MGGSHHHHHHGMASMLSLNNLQNIIYNPIIPYVGTITEQLKPGSLIVIRGHVPKDSERFQVDFQLGNSLKPRADVAFHFNPHFKRSSCIVCNTLTQEKWGWEEITYDMPFRKEKSFEIVFMVLKNKFQVAVNGRHVLLYAHRISPEQIDTVGIYGKVNIHSIGFRFSSASALPHTLGDLQSMETSALGLTQINRENIQKPGKLQLSLPFEARLNASMGPGRTVVIKGEVNTNARSFNVDLVAGKTRDIALHLNPHLNVKAFVRNSFLQDAWGEEERNITCFPFSSGMYFEMIIYCDVREFKVAINGVHSLEYKHRFKDLSSIDTLSVDGDIRLLDVRSW
# Columns and labels:
# Assay in all cases: glycan array binding signal (z-score within array); higher = stronger binding
# Conditions in all cases: glycan notation: IUPAC condensed, linker removed; mutation: R82H, R255H
# [1] = target: Fuc(a1-2)Gal(b1-3)GlcNAc(b1-3)[Gal(b1-4)GlcNAc(b1-6)]Gal(b1-4)Glc
# Procedure, shortened: (§1)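 The Consortium for Functional Glycomics database supplied 3228 glycan arrays, of which those lacking an available protein sequence were dropped. The binding signal, a within-array Z-score, was averaged across arrays of the same protein sequence and across linkers. Negative scores can be read as non-binding.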
# [2] = target: Fuc(a1-2)Gal(b1-3)[Fuc(a1-4)]GlcNAc(b1-2)Man(a1-3)[Fuc(a1-2)Gal(b1-3)[Fuc(a1-4)]GlcNAc(b1-2)Man(a1-3)]Man(b1-4)GlcNAc(b1-4)GlcNAc
# Procedure, shortened: as §1
# [3] = target: Fuc(a1-2)[Gal(a1-3)]Gal(b1-3)GlcNAc(b1-2)Man(a1-3)[Fuc(a1-2)[Gal(a1-3)]Gal(b1-3)GlcNAc(b1-2)Man(a1-6)]Man(b1-4)GlcNAc(b1-4)GlcNAc
# Procedure, shortened: as §1
# [4] = target: Fuc(a1-2)[Gal(a1-3)]Gal(b1-4)GlcNAc(b1-6)GalNAc
# Procedure, shortened: as §1
# [5] = target: Fuc(a1-2)[GalNAc(a1-3)]Gal
# Procedure, shortened: as §1
# [6] = target: Fuc(a1-2)[GalNAc(a1-3)]Gal(b1-3)GalNAc(b1-3)Gal(a1-4)Gal(b1-4)Glc
# Procedure, shortened: as §1
# [7] = target: Fuc(a1-2)[GalNAc(a1-3)]Gal(b1-3)GlcNAc(b1-2)Man(a1-3)[Fuc(a1-2)[GalNAc(a1-3)]Gal(b1-3)GlcNAc(b1-2)Man(a1-6)]Man(b1-4)GlcNAc(b1-4)GlcNAc
# Procedure, shortened: as §1
# [8] = target: Fuc(a1-2)[GalNAc(a1-3)]Gal(b1-4)GlcNAc(b1-2)Man(a1-3)[Fuc(a1-2)[GalNAc(a1-3)]Gal(b1-4)GlcNAc(b1-2)Man(a1-6)]Man(b1-4)GlcNAc(b1-4)GlcNAc
# Procedure, shortened: as §1
# [9] = target: Fuc(a1-2)[GalNAc(a1-3)]Gal(b1-4)GlcNAc(b1-3)Gal(b1-4)GlcNAc
# Procedure, shortened: as §1
# [10] = target: Fuc(a1-2)[GalNAc(a1-3)]Gal(b1-4)GlcNAc(b1-3)[Fuc(a1-2)[GalNAc(a1-3)]Gal(b1-4)GlcNAc(b1-6)]GalNAc
# Procedure, shortened: as §1
# [11] = target: Fuc(a1-3)[Gal(b1-4)]GlcNAc(b1-6)GalNAc
# Procedure, shortened: as §1
# [12] = target: Fuc(a1-3)[Gal3S(b1-4)]Glc
# Procedure, shortened: as §1
# [13] = target: Fuc(a1-4)GlcNAc
# Procedure, shortened: as §1
# [14] = target: Gal(a1-3)Gal(b1-3)GlcNAc(b1-2)Man
# Procedure, shortened: as §1
# [15] = target: Gal(a1-3)[Gal(a1-4)]Gal(b1-4)GlcNAc
# Procedure, shortened: as §1
# [16] = target: Gal(a1-4)Gal(b1-4)Glc
# Procedure, shortened: as §1
# [17] = target: Gal(b1-2)Gal
# Procedure, shortened: as §1
# [18] = target: Gal(b1-3)GalNAc
# Procedure, shortened: as §1
# [19] = target: Gal(b1-3)GalNAc(b1-3)Gal(a1-4)Gal(b1-4)Glc
# Procedure, shortened: as §1
# [20] = target: Gal(b1-3)GalNAc(b1-4)Gal(b1-4)Glc
# Procedure, shortened: as §1
# [21] = target: Gal(b1-3)GlcNAc(a1-3)Gal(b1-4)GlcNAc
# Procedure, shortened: as §1
# [22] = target: Gal(b1-3)GlcNAc(b1-3)Gal(b1-4)Glc
# Procedure, shortened: as §1
# [23] = target: Gal(b1-3)GlcNAc(b1-6)GalNAc
# Procedure, shortened: as §1
# [24] = target: Gal(b1-3)[Fuc(a1-4)]GlcNAc(b1-6)GalNAc
# Procedure, shortened: as §1
# [25] = target: Gal(b1-4)GlcNAc(b1-2)Man
# Procedure, shortened: as §1
# [26] = target: Gal(b1-4)GlcNAc(b1-3)Gal(b1-4)GlcNAc(b1-2)Man(a1-3)[Gal(b1-4)GlcNAc(b1-3)Gal(b1-4)GlcNAc(b1-2)Man(a1-6)]Man(b1-4)GlcNAc(b1-4)GlcNAc
# Procedure, shortened: as §1
# [27] = target: Gal(b1-4)GlcNAc(b1-3)Gal(b1-4)GlcNAc(b1-3)Gal(b1-4)GlcNAc(b1-3)Gal(b1-4)GlcNAc(b1-3)Gal(b1-4)GlcNAc(b1-2)[Gal(b1-4)GlcNAc(b1-3)Gal(b1-4)GlcNAc(b1-3)Gal(b1-4)GlcNAc(b1-3)Gal(b1-4)GlcNAc(b1-3)Gal(b1-4)GlcNAc(b1-6)]Man(a1-6)[Gal(b1-4)GlcNAc(b1-3)Gal(b1-4)GlcNAc(b1-3)Gal(b1-4)GlcNAc(b1-3)Gal(b1-4)GlcNAc(b1-3)Gal(b1-4)GlcNAc(b1-2)Man(a1-3)]Man(b1-4)GlcNAc(b1-4)[Fuc(a1-6)]GlcNAc
# Procedure, shortened: as §1
# [28] = target: Gal(b1-4)GlcNAc(b1-3)Gal(b1-4)GlcNAc(b1-3)Gal(b1-4)GlcNAc(b1-3)Gal(b1-4)GlcNAc(b1-3)Gal(b1-4)GlcNAc(b1-3)Gal(b1-4)GlcNAc(b1-2)Man(a1-3)[Gal(b1-4)GlcNAc(b1-3)Gal(b1-4)GlcNAc(b1-3)Gal(b1-4)GlcNAc(b1-3)Gal(b1-4)GlcNAc(b1-3)Gal(b1-4)GlcNAc(b1-3)Gal(b1-4)GlcNAc(b1-2)Man(a1-6)]Man(b1-4)GlcNAc(b1-4)GlcNAc
# Procedure, shortened: as §1
binder,measurement,setting,value
B1,glycan array binding signal (z-score),[1],1.15
same,glycan array binding signal (z-score),[2],-0.083
same,glycan array binding signal (z-score),[3],4.77
same,glycan array binding signal (z-score),[4],-0.168
same,glycan array binding signal (z-score),[5],-0.248
same,glycan array binding signal (z-score),[6],-0.253
same,glycan array binding signal (z-score),[7],7.3
same,glycan array binding signal (z-score),[8],6.58
same,glycan array binding signal (z-score),[9],-0.08
same,glycan array binding signal (z-score),[10],0.117
same,glycan array binding signal (z-score),[11],-0.212
same,glycan array binding signal (z-score),[12],-0.192
same,glycan array binding signal (z-score),[13],0.01
same,glycan array binding signal (z-score),[14],-0.263
same,glycan array binding signal (z-score),[15],-0.236
same,glycan array binding signal (z-score),[16],-0.18
same,glycan array binding signal (z-score),[17],-0.193
same,glycan array binding signal (z-score),[18],-0.251
same,glycan array binding signal (z-score),[19],-0.235
same,glycan array binding signal (z-score),[20],-0.226
same,glycan array binding signal (z-score),[21],-0.269
same,glycan array binding signal (z-score),[22],-0.263
same,glycan array binding signal (z-score),[23],-0.274
same,glycan array binding signal (z-score),[24],-0.243
same,glycan array binding signal (z-score),[25],-0.197
same,glycan array binding signal (z-score),[26],0.454
same,glycan array binding signal (z-score),[27],6
same,glycan array binding signal (z-score),[28],7.05
